Reference: the supplement of paper PMC12669032

Key:
Experiment in all cases: growth AUC relative to DMSO control (median of replicates) (fraction); higher = more growth (less inhibition), active = hit call of the paper
Details in all cases: 20 µM; 24 h;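 active = AUC reduced over 20% with Padj below 0.05 in at least 2 of 3 replicates; inactive = otherwise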
Akkermansia muciniphila = system: Akkermansia muciniphila
Method in brief: (§1)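 Gut bacterial monocultures were grown anaerobically at 37 °C in mGAM from a starting OD600 of 0.05 with 20 µM compound (1% DMSO), in round-bottom 96-well plates under pierced gas-permeable seals, and OD600 was read hourly for 24 h. With the minimum OD set to 0, area under the growth curve was normalised to the plate median of solvent-only wells, or to row and column medians on the industrial chemical plate. Each value is the median of three biological replicates grown on separate days.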

Bacteroides caccae = system: Bacteroides caccae
Method in brief: as §1

Bacteroides clarus = system: Bacteroides clarus
Method in brief: as §1

Bacteroides dorei = system: Bacteroides dorei
Method in brief: as §1

Bacteroides stercoris = system: Bacteroides stercoris
Method in brief: as §1

[1] = system: Bacteroides thetaiotaomicron
Method in brief: as §1

Bacteroides uniformis = system: Bacteroides uniformis
Method in brief: as §1

[2] = system: Bifidobacterium longum subsp. longum
Method in brief: as §1

Clostridium difficile = system: Clostridium difficile
Method in brief: as §1

Collinsella aerofaciens = system: Collinsella aerofaciens
Method in brief: as §1

Coprococcus comes = system: Coprococcus comes
Method in brief: as §1

Escherichia coli ED1a = system: Escherichia coli ED1a
Method in brief: as §1

Escherichia coli IAI1 = system: Escherichia coli IAI1
Method in brief: as §1

Eubacterium rectale = system: Eubacterium rectale
Method in brief: as §1

[3] = system: Fusobacterium nucleatum subsp. animalis
Method in brief: as §1

Lactobacillus gasseri = system: Lactobacillus gasseri
Method in brief: as §1

Lactobacillus paracasei = system: Lactobacillus paracasei
Method in brief: as §1

Odoribacter splanchnicus = system: Odoribacter splanchnicus
Method in brief: as §1

[4] = system: Parabacteroides distasonis
Method in brief: as §1

Parabacteroides merdae = system: Parabacteroides merdae
Method in brief: as §1

Measured: growth AUC

ClCC1C(CCl)C2(Cl)C(Cl)=C(Cl)C1(Cl)C2(Cl)Cl (stereo not given)
inactive: Akkermansia muciniphila 0.995 | Bacteroides caccae 0.971 | Bacteroides clarus 0.999 | Bacteroides dorei 0.972 | Bacteroides stercoris 0.985 | [1] 0.994 | Bacteroides uniformis 1.01 | [2] 1.02 | Clostridium difficile 0.989 | Collinsella aerofaciens 0.962 | Coprococcus comes 0.945 | Escherichia coli ED1a 0.973 | Escherichia coli IAI1 1 | Eubacterium rectale 1.02 | [3] 1.08 | Lactobacillus gasseri 0.931 | Lactobacillus paracasei 0.974 | Odoribacter splanchnicus 1.06 | [4] 1.01 | Parabacteroides merdae 0.995

CCNc1nc(NC(C)C)nc(SC)n1
inactive: Akkermansia muciniphila 0.916 | Bacteroides caccae 0.959 | Bacteroides clarus 0.997 | Bacteroides dorei 0.976 | Bacteroides stercoris 1.19 | [1] 0.985 | Bacteroides uniformis 1 | [2] 0.988 | Clostridium difficile 0.999 | Collinsella aerofaciens 0.983 | Coprococcus comes 1.01 | Escherichia coli ED1a 0.974 | Escherichia coli IAI1 0.989 | Eubacterium rectale 1 | [3] 1.13 | Lactobacillus gasseri 0.987 | Lactobacillus paracasei 0.992 | Odoribacter splanchnicus 0.999 | [4] 1.01 | Parabacteroides merdae 1.04

COc1ccccc1N
inactive: Akkermansia muciniphila 1 | Bacteroides caccae 1.02 | Bacteroides clarus 1.04 | Bacteroides dorei 1.01 | Bacteroides stercoris 1.16 | [1] 1.02 | Bacteroides uniformis 1.02 | [2] 1.05 | Clostridium difficile 1.01 | Collinsella aerofaciens 1.02 | Coprococcus comes 0.993 | Escherichia coli ED1a 1 | Escherichia coli IAI1 1 | Eubacterium rectale 1.08 | [3] 1.04 | Lactobacillus gasseri 1.02 | Lactobacillus paracasei 1.02 | Odoribacter splanchnicus 1.16 | [4] 1.28 | Parabacteroides merdae 1.02

CNC(=O)ON=C(CSC)C(C)(C)C
inactive: Akkermansia muciniphila 0.989 | Bacteroides caccae 1.01 | Bacteroides clarus 0.992 | Bacteroides dorei 0.929 | Bacteroides stercoris 1 | [1] 0.986 | Bacteroides uniformis 1.04 | [2] 0.999 | Clostridium difficile 1 | Collinsella aerofaciens 0.983 | Coprococcus comes 0.968 | Escherichia coli ED1a 1.01 | Escherichia coli IAI1 1 | Eubacterium rectale 0.981 | [3] 1.01 | Lactobacillus gasseri 1.03 | Lactobacillus paracasei 0.985 | Odoribacter splanchnicus 0.983 | [4] 1.02 | Parabacteroides merdae 1.02

CNc1cnn(-c2cccc(C(F)(F)F)c2)c(=O)c1Cl
inactive: Akkermansia muciniphila 0.94 | Bacteroides caccae 0.979 | Bacteroides clarus 1.02 | Bacteroides dorei 1.01 | Bacteroides stercoris 0.914 | [1] 0.994 | Bacteroides uniformis 0.991 | [2] 0.989 | Clostridium difficile 0.937 | Collinsella aerofaciens 1.03 | Coprococcus comes 0.978 | Escherichia coli ED1a 0.99 | Escherichia coli IAI1 0.981 | Eubacterium rectale 0.995 | [3] 0.946 | Lactobacillus gasseri 0.975 | Lactobacillus paracasei 0.943 | Odoribacter splanchnicus 0.992 | [4] 1.01 | Parabacteroides merdae 0.989

CN(C)C(CSS(=O)(=O)[O-])CSS(=O)(=O)[O-].[Na+].[Na+]
inactive: Akkermansia muciniphila 0.921 | Bacteroides caccae 0.916 | Bacteroides clarus 1 | Bacteroides dorei 1.09 | Bacteroides stercoris 1.04 | [1] 0.983 | Bacteroides uniformis 1.14 | [2] 1.25 | Clostridium difficile 0.955 | Collinsella aerofaciens 0.969 | Coprococcus comes 0.999 | Escherichia coli ED1a 0.983 | Escherichia coli IAI1 0.998 | Eubacterium rectale 1.47 | [3] 1.18 | Lactobacillus gasseri 1 | Lactobacillus paracasei 1.01 | Odoribacter splanchnicus 0.951 | [4] 0.978 | Parabacteroides merdae 0.998

CC1=C(C(=O)Nc2ccccc2)S(=O)(=O)CCO1
inactive: Akkermansia muciniphila 0.915 | Bacteroides caccae 0.983 | Bacteroides clarus 0.976 | Bacteroides dorei 0.977 | Bacteroides stercoris 1.02 | [1] 0.994 | Bacteroides uniformis 0.981 | [2] 0.944 | Clostridium difficile 0.973 | Collinsella aerofaciens 1.02 | Coprococcus comes 0.986 | Escherichia coli ED1a 1.02 | Escherichia coli IAI1 0.994 | Eubacterium rectale 0.985 | [3] 0.959 | Lactobacillus gasseri 0.998 | Lactobacillus paracasei 0.981 | Odoribacter splanchnicus 0.962 | [4] 0.975 | Parabacteroides merdae 1

Cc1cc(C)c(C2=C(OC(=O)CC(C)(C)C)C3(CCCC3)OC2=O)c(C)c1
active: [4] 0.772
inactive: Akkermansia muciniphila 1.2 | Bacteroides caccae 0.977 | Bacteroides clarus 1 | Bacteroides dorei 0.988 | Bacteroides stercoris 1.23 | [1] 1.05 | Bacteroides uniformis 0.958 | [2] 1.05 | Clostridium difficile 0.98 | Collinsella aerofaciens 1.02 | Coprococcus comes 0.974 | Escherichia coli ED1a 1.02 | Escherichia coli IAI1 1.03 | Eubacterium rectale 1.04 | [3] 1.09 | Lactobacillus gasseri 0.918 | Lactobacillus paracasei 1.14 | Odoribacter splanchnicus 0.978 | Parabacteroides merdae 1.04

COCC(C)N(C(=O)CCl)c1c(C)csc1C (stereo not given)
active: [4] 0.683
inactive: Akkermansia muciniphila 1.35 | Bacteroides caccae 1.03 | Bacteroides clarus 1.01 | Bacteroides dorei 0.929 | Bacteroides stercoris 1.04 | [1] 0.973 | Bacteroides uniformis 0.93 | [2] 0.841 | Clostridium difficile 0.847 | Collinsella aerofaciens 0.922 | Coprococcus comes 1.02 | Escherichia coli ED1a 0.976 | Escherichia coli IAI1 0.993 | Eubacterium rectale 1.16 | [3] 0.825 | Lactobacillus gasseri 0.806 | Lactobacillus paracasei 1.01 | Odoribacter splanchnicus 0.822 | Parabacteroides merdae 1

CCCCNC(=O)n1c(NC(=O)OC)nc2ccccc21
inactive: Akkermansia muciniphila 1.04 | Bacteroides caccae 0.999 | Bacteroides clarus 0.979 | Bacteroides dorei 1 | Bacteroides stercoris 1.01 | [1] 0.999 | Bacteroides uniformis 1.02 | [2] 0.984 | Clostridium difficile 0.955 | Collinsella aerofaciens 0.993 | Coprococcus comes 1.04 | Escherichia coli ED1a 1.04 | Escherichia coli IAI1 0.977 | Eubacterium rectale 0.917 | [3] 0.976 | Lactobacillus gasseri 1.01 | Lactobacillus paracasei 0.997 | Odoribacter splanchnicus 1.04 | [4] 0.945 | Parabacteroides merdae 0.965
